Test results reported in PubChem BioAssay AID463173 (ICCB-Longwood Screening Facility, Harvard Medical School, 2010).
The campaign covered roughly 52,000 compounds. About 4,300 (8.3%) were called active. The list comes from a sample in which actives are over-represented; it also holds similar structures and randomly drawn compounds. Unmarked numbers belong to inactive results. No stated cut-off is given here; in the data, active means survival mostly below about 52% (no sharp cut-off); inactive means mostly above about 56%.

Test system: DeltatarO mutant
Assay: growth inhibition of S. aureus wild type versus tarO mutant, primary screen, teichoic acid synthesis inhibitors, RN4220, OD600 (AID 463173)
Details: OD600, 18 h, active compounds read low, screened at 18.75 µg/mL (by protocol)

| SMILES | survival |
| --- | --- |
| O=C(COc1ccc2oc3c(c2c1)CCCC3)Nc1ccc(Cl)cc1 | 85% |
| CCc1ccc(-c2cc(C)no2)cc1S(=O)(=O)Nc1ccc(C)cn1 | 55% |
| Cc1cc(C)cc(N2CCn3c2nc2c3c(=O)n(CCCc3ccccc3)c(=O)n2C)c1 | 67% |
| COc1ccc(S(=O)(=O)N(CC(=O)NCCSCc2ccccc2)c2ccc(C)cc2)cc1 | 54% |
| COc1ccccc1CNc1nc2ccc(C)cc2n2nnnc12 | 17% (active) |
| CCCNc1c2c(nc3ccccc13)CC(C)(C)CC2=O | 66% |
| O=C(CCn1ccc2cc(S(=O)(=O)N3CCCC3)ccc21)NCc1cccc(Cl)c1 | 17% (active) |
| Clc1cccc(-n2cc(-c3ccccc3)c3c(NC4CCCC4)ncnc32)c1 | 78% |
| O=C(Nc1ccc(F)cc1F)C1CCN(c2ncccn2)CC1 | 58% |
| CC1Cc2ccccc2N1C(=O)CSc1nnc(-c2ccccc2)o1 (stereo not given) | 69% |
| CSc1cccc(NC(=O)C(c2ccccc2)N2Cc3ccccc3C2=O)c1 (stereo not given) | 88% |
| CC(C)CNC(=O)Cc1ccccc1 | 65% |
| COC(=O)c1sccc1S(=O)(=O)N(CC(=O)Nc1ccc(C)c(F)c1)c1ccc(C)c(C)c1 | 17% (active) |
| COc1ccc(NC(=O)c2cc(S(=O)(=O)N3CCCC(C)C3)cn2C)c(OC)c1 (stereo not given) | 87% |
| COCCn1nnnc1C(c1ccc2ncccc2c1)N1CCc2ccccc21 (stereo not given) | 98% |
| CCC(C)(C)N1CC(=O)N(Cc2ccccc2)C(c2ccc(OC)cc2)C1=O (stereo not given) | 78% |
| N#CC(C#N)=Cc1cn(CCOc2ccc3c(c2)OCO3)c2ccccc12 | 98% |
| O=C(CN1C(=O)COc2ccc(S(=O)(=O)N3CCCCCC3)cc21)N1CCN(c2cccc(Cl)c2)CC1 | 95% |
| Cc1cccc(NC(=O)C(=O)NCC(c2cccnc2)N2CCc3ccccc3C2)c1C (stereo not given) | 86% |
| O=C1CC(Sc2ncccc2C(=O)O)C(=O)N1 (stereo not given) | 95% |
| CCOC(=O)c1c(-c2ccc(OC)cc2)oc2ccc(OCc3ccc(F)cc3F)cc12 | 38% (active) |
| CCN(CC)c1ccc(/C=C2/SC(=O)NC2=O)cc1 | 34% (active) |
| COc1ccc(OC)c(NC(=O)CN2C(=O)CCc3cc(S(=O)(=O)N4CCCCC4)ccc32)c1 | 32% (active) |

| SMILES | survival |
| --- | --- |
| CCOC(=O)C1(C)C=C(Nc2ccc(C(N)=O)cc2)C(=O)N1c1ccccc1 (stereo not given) | 68% |
| Cc1ccc(Cl)cc1Nc1nn2c(=O)c3ccc(C(=O)NC(C)c4ccccc4)cc3nc2s1 (stereo not given) | 105% |
| Cc1ccccc1Cc1c(C)nc2nc(SCC(=O)N(C)c3ccccc3)nn2c1C | 78% |
| CCOC(=O)CC(NC(=O)CCc1c(C)nc2c(-c3ccccc3)c(C)nn2c1C)c1ccc(C)cc1 (stereo not given) | 63% |
| COc1ccccc1N1CCN(CCCNC(=O)c2cnn(-c3cccc(Cl)c3)c2C2CCN(C(=O)OC(C)(C)C)CC2)CC1 | 87% |
| COc1cc(OC)cc(-c2cc3nc(-c4ccccc4)cc(N4CCN(c5ccccc5)CC4)n3n2)c1 | 101% |
| Cc1nc(N2CCOCC2)c2c(C(=O)N3CCN(c4cc(Cl)ccc4C)CC3)c(C)oc2n1 | 46% (active) |
| Cc1ccc2oc(C(=O)Nc3sc4c(c3C(=O)NCC3CCCO3)CCC4)cc(=O)c2c1 (stereo not given) | 79% |
| COC(=O)c1cc2sccc2n1Cc1nc(-c2cccc(Br)c2)oc1C | 70% |
| Cc1ccc(C(C)C)c(OCCCn2c(=O)oc3ccc(C)cc32)c1 | -5% (active) |
| COc1ccc(Br)cc1CNC(=O)CN1C(=O)CCCc2ccccc21 | 80% |
| CCc1ccc2oc(-c3cccc(NC(=O)c4ccc(-c5cccc([N+](=O)[O-])c5)o4)c3)nc2c1 | 58% |
| CCOc1ccc(-n2c(SCC(=O)c3ccccc3)nc3c([nH]c4ccccc43)c2=O)cc1 | 131% |
| Cc1ccc(C)c(NC(=O)CSc2nc3c([nH]c4ccccc43)c(=O)n2-c2ccc(F)cc2)c1 | 32% (active) |
| Fc1cccc(Cl)c1CNc1n[nH]c(-c2ccco2)n1 | 76% |
| CCOc1ccc2c(c1)[C@@H]1C=CC[C@@H]1[C@H](c1ccccc1Cl)N2 | -10% (active) |
| O=C(CNCC1CCCO1)NCc1ccco1 (stereo not given) | 97% |
| Cc1ccc(-c2cc(C(=O)N3CCN(S(=O)(=O)c4ccc(Br)s4)CC3)[nH]n2)c(C)c1 | 70% |
| Cc1cc(C)cc(NC(=O)c2cc(CN3CCCC3)on2)c1 | 88% |
| COc1ccc(-c2noc(C3CC(=O)N(c4cc(C)cc(C)c4)C3)n2)cc1 (stereo not given) | 91% |
| Fc1cccc(Cl)c1CNCCSc1nnnn1-c1ccccc1 | 79% |
| Cc1ccc(C(=O)n2nc(C)c(S(=O)(=O)N3CCCCCC3)c2C)cc1 | 91% |
| Cc1cc(C)cc(NC(=O)CSc2ccc(-c3cccs3)nn2)c1 | 73% |

| SMILES | survival |
| --- | --- |
| Cc1ccc2c(c1)sc1nc(=O)n(-c3ccc(Cl)cc3)c(=O)n12 | 59% |
| CNC(=O)C1CCC(Cn2c(=O)c3sccc3n(Cc3ccc(F)cc3)c2=O)CC1 (stereo not given) | 79% |
| Cc1ccc(-n2c(=O)c3oc4ccccc4c3n(CC(=O)Nc3ccccc3)c2=O)cc1C | 54% |
| COC(=O)c1scc(-c2ccc(C)cc2)c1S(=O)(=O)N1CCN(c2ccccc2F)CC1 | 118% |
| COc1ccc(NC(=O)c2cnc(Nc3ccc(C)c(Cl)c3)c3ccccc23)cc1OC | 51% |
| Cc1cc(C)c(NC(=O)Cn2c(=O)c3cccn3c3ccccc32)c(C)c1 | 51% |
| CCCCNS(=O)(=O)c1ccc(N2CCCCS2(=O)=O)cc1 | 66% |
| COc1ccc(CCNC(=O)c2ccc3nc(Cc4ccccc4)oc3c2)cc1OC | 99% |
| COc1ccc(C(=O)Nc2nnc(S(=O)(=O)N3CCCc4ccccc43)s2)cc1 | 49% |
| COc1ccc(OC)c(C2CC(=O)Nc3c2c(=O)n(C)c2ncnn32)c1 (stereo not given) | 166% |
| COc1cccc(-n2cc(C(=O)NCc3ccc(C)cc3)c3ccccc3c2=O)c1 | 81% |
| CCn1c(=O)c(C(=O)Nc2ccc(Cl)cn2)c(O)c2ccccc21 | 95% |
| Cc1ccccc1CNC(=O)CN1CCSc2ccccc21 | 89% |
| COc1ccc(-c2nc(C(=O)Nc3ccc(C(C)=O)cc3)nn2-c2cccc(Cl)c2)cc1 | 46% (active) |
| O=C(CCn1ccc2cc(S(=O)(=O)N3CCCC3)ccc21)NCc1ccccc1F | 94% |
| CCN(CC)CCNC(=O)CSc1nc2nc(C)c(Cc3ccccc3)c(C)n2n1 | 86% |
| CCn1c(C)c(C)c2cc(C(=O)NCc3ccc(OC)cc3OC)ccc21 | 70% |
| CCN(CC)CCCNC(=O)c1ccc2c(=O)n(CCc3ccccc3)c(=O)[nH]c2c1 | 82% |
| O=C(CSc1nc2ccccc2n1Cc1cccc(F)c1)N1CCN(c2ccc(F)cc2)CC1 | 64% |
| CCN(CC)c1ccc(C=C2C(=O)c3ccccc3C2=O)c(O)c1 | 74% |
| Cc1cc(Nc2ccc(Br)cc2)n2nc(-c3ccccc3C)nc2n1 | 27% (active) |
| CC(=O)c1ccc(N2CCN(C(=O)C3CCN(S(=O)(=O)c4cn(C)cn4)CC3)CC2)cc1 | 69% |
| O=C(NCc1ccccc1Br)C1CCCN(C(=O)N2CCOc3ccccc32)C1 (stereo not given) | 73% |

| SMILES | survival |
| --- | --- |
| COc1ccc(C)cc1NC(=O)COc1cc(=O)n(C)c2ccccc12 | 90% |
| CCOC(=O)c1c(NC(=O)c2cc3ccccc3c(=O)o2)sc2c1CCC(C(C)(C)C)C2 (stereo not given) | 53% |
| Cc1c(Cl)cccc1-n1ncc(C(=O)N2CCN(c3ncccn3)CC2)c1C1CCN(C(=O)OC(C)(C)C)CC1 | 102% |
| On1ccc2c(Br)cncc21 | 94% |
| Cc1cc(C)n(-c2nc3ccccc3nc2Nc2cccc(C)c2C)n1 | 21% (active) |
| COc1ccc(CN(CCC(c2ccc3c(c2)OCO3)c2ccccc2OC)C(C)=O)cc1 (stereo not given) | 19% (active) |
| N#Cc1cccc(NC(=O)C2CCN(c3ncccn3)CC2)c1 | 66% |
| COc1cccc(C2C(C(=O)Nc3cccnc3)=C(C)Nc3nc(SCc4ccccc4)nn32)c1 (stereo not given) | 81% |
| Cc1ccc(C)c(N2CCN(C(=O)c3cc4c(=O)n(Cc5cccnc5)ccc4nc3C)CC2)c1 | 46% (active) |
| COc1ccc(CNC(=O)c2ccc(Cn3c(=O)c4cccn4c4cccnc43)cc2)cc1OC | 67% |
| CC1CCc2c(sc3nnn(Cc4ccc(F)cc4)c(=O)c23)C1 (stereo not given) | -1% (active) |
| CCCOc1cccc(C2c3c(oc4ccc(F)cc4c3=O)C(=O)N2CCc2ccc(OC)cc2)c1 (stereo not given) | 92% |
| COc1cccc(C(=O)Oc2c(Sc3ccc(C)cc3)c(C)nn2C(C)(C)C)c1OC | 21% (active) |
| Cc1ccc(CNC(=O)c2cc(=O)c3cc(C)ccc3o2)cc1 | 42% (active) |
| COc1ccc(-c2noc(CCC(=O)Nc3ccccc3Cl)n2)cc1OC | 97% |
| Cc1ccccc1C(=O)NCCc1sc(-c2ccc(Cl)cc2)nc1C | 100% |
| O=C(Nc1ccc(Br)cc1)c1cc2nc(-c3ccccc3)cc(-c3ccccc3)n2n1 | 65% |
| Cc1ccc2cccc(NC(=O)COc3cc(C)c(Cl)c(C)c3)c2n1 | 75% |
| O=S(=O)(NCCSc1nnnn1-c1ccccc1)c1ccc(F)cc1 | 76% |
| CCC1CCCCN1C(=O)Cn1c(=O)n(-c2ccccc2C(F)(F)F)c(=O)c2c(C)c(C(=O)N(C)C)sc21 (stereo not given) | 80% |
| Cc1cccc(N(C)C(=O)C(Cc2ccccc2)NS(=O)(=O)c2cccc3nsnc23)c1 (stereo not given) | 74% |
